Source: PubChem BioAssay (National Center for Advancing Translational Sciences (NCATS))
The list is not random: actives were taken first. Their share in the collection is about 2.8%.
IP6K1 inh = blocks human inositol hexakisphosphate kinase 1 | Q92551 | activity change, % (series mostly up to about 58 µM) | 140,000 tested, 0.81% active | IP6K1 kinase, ADP-Glo luminescence, 2 h; active compounds read low; in the data active = activity change below about -25%; also: % is scaled to controls: 0 for no effect and ±100 for the full control effect
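ADP-Glo luminescence measures ADP made by human IP6K1 during a 2 h RT reaction with ATP/IP6 (mix at 1.3 mM/130 uM); top library doses 57.5 and 19.1 uM final.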
SNCA expr inhib = reduces expression of the alpha-synuclein gene; Potency, µM (titrated, usually from 57.2 µM), for the others: at the top dose activity change, negative = inhibition, actives largely listed as inhibitors; 140,000 tested, 0.17% active; HEK-293 SNCA-luciferase knock-in, luminescence, 24 h;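 also: potency is read from the fitted curve at half-maximal effect; plate controls were DMSO cells for no effect and cell-free wells for full effect; nearly all actives have a fitted effect of over 45% in size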
SNCA viab count = counter-screen for SNCA expression inhibitors: cell viability. HEK-293-SNCA-luc viability, GF-AFC fluorescence, 24 h. Potency, µM (titrated, usually from 57.1 µM), inactives show at the top dose activity change, negative = cytotoxicity, most hits filed as cytotoxic. 150,000 tested, 0.12% active. AID 1671193;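 also: potency is read from the fitted curve at half-maximal effect; 0% = DMSO-treated cells and -100% = medium-only wells without cells; nearly all actives have a fitted effect of over 30% in size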
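Cytotoxicity counterscreen: after 24 h compound treatment of genome-edited SNCA-luciferase HEK-293 cells, live-cell protease substrate GF-AFC read by fluorescence after 30 min; activity scaled between DMSO (0%) and medium-only (-100%), curves Hill-fitted.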
KDM5B inh = KDM5B demethylase inhibition | Q9UGL1 | KDM5B demethylase, FDH-coupled NADH fluorescence (FDH is formaldehyde dehydrogenase) | Potency, µM (highest dose often 57.7 µM), most hits filed as inhibitors | 220,000 tested, 2.6% active; also: potency is read from the fitted curve at half-maximal effect; 0% is about no effect; nearly all actives have a fitted effect of over 70% in size
Target sequence (Q9UGL1 whole entry, looked up): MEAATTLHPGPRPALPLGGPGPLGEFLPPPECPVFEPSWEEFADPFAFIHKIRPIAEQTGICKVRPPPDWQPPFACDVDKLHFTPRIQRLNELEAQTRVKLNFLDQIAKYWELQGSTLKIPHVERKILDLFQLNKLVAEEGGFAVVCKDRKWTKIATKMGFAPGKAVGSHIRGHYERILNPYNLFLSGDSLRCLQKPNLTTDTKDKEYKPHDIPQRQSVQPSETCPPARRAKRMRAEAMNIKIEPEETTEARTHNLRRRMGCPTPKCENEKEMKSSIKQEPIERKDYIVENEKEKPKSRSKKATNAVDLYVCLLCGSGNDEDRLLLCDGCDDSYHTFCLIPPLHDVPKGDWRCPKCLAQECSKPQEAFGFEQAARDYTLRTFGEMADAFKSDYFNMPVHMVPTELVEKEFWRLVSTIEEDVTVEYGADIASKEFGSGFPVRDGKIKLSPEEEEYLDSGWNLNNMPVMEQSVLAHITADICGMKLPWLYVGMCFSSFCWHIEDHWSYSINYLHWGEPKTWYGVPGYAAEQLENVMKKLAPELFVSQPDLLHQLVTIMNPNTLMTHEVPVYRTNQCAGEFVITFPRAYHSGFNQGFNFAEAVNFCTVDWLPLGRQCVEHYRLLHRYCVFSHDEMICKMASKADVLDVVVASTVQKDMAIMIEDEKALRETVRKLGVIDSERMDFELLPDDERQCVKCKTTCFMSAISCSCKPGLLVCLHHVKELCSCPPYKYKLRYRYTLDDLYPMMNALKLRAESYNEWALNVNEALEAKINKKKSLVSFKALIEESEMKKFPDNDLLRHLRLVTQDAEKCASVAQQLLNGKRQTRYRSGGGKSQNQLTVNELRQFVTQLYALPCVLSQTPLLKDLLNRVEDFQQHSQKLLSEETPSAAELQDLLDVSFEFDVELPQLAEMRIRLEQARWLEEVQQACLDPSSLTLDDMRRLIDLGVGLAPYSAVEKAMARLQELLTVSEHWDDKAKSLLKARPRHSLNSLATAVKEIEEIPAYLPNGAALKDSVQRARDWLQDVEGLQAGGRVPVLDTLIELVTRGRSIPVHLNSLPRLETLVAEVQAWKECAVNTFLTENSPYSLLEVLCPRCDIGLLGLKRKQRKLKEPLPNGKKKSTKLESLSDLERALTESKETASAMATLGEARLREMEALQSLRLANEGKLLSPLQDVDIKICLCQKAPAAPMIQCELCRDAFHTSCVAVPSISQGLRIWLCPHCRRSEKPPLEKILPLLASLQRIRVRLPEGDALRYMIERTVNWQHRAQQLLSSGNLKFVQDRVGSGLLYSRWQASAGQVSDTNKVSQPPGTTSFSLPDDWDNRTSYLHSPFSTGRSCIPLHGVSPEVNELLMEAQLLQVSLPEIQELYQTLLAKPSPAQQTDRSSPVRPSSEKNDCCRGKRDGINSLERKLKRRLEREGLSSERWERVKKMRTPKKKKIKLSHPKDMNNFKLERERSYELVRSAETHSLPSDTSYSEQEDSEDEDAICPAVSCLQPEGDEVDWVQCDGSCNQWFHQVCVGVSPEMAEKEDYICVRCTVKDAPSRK
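Here, H3K4me3 peptide (12.5 µM in substrate mix) is demethylated by KDM5BΔAP, 200 nM final, after 10 min compound exposure. Formaldehyde product is coupled through FDH (0.25 U/mL in mix) to NADH fluorescence; 30-min ΔRFU feeds dose-response curves.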
IP6K1 inh cnf = human IP6K1 inhibition, confirmatory; shares compounds with IP6K1 inh; recombinant IP6K1 kinase, ADP-Glo luminescence, 2 h; Potency, µM (top dose mostly 49 µM), for inactives: at the top dose activity change, negative = inhibition, actives largely listed as inhibitors; 1,200 tested, 13% active; AID 1645852; also: potency is read from the fitted curve at half-maximal effect; % is scaled to controls: 0 for no effect and ±100 for the full control effect; nearly all actives have a fitted effect of over 65% in size
Starred values were filed as active, the others as inactive; i = inactive; ? = inconclusive; . = no result given; [ ] = dose if it differs, or a comment. Unless noted, calls follow the shape of the dose curve; as a rule, active = well fitted curve in the direction sought with a large enough effect; inconclusive = small, poorly fitted or top-dose-only effect, or another doubt; inactive = no such curve, though single readings can be large; an effect the other way counts as inactive or inconclusive.

SMILES	IP6K1 inh	SNCA expr inhib	SNCA viab count	KDM5B inh	IP6K1 inh cnf
Cc1oc(C(O)c2ccccc2F)nc1C(=O)Nc1ccc(C(N)=O)cc1 (stereo unspecified)	-5.0	24.9%[87.6 µM]	4.6%[87.6 µM]	i	.
Cc1ccc(-c2noc(CNC(=O)c3ccccc3)n2)cc1	-31.5*	30.2%	-8.5%	i	?
O=C(NCCc1nc(-c2ccccc2)cs1)c1ccc2nccn2c1	-41.1*	-11.3%	?	?	?
COc1ccc(C2(C(=O)N[C@H]3COC[C@H]3Cc3cc(C)no3)CCCC2)cc1	0.8	10.1%	-0.7%	i	.
CCOC(=O)c1ccc(NC(=O)CC2C(=O)N(c3ccccc3)C(=O)N2Cc2ccc(C)cc2)cc1 (stereo unspecified)	-39.8*	?	-17.9%	i	?
CCN(CC)C(=O)CCc1c(C)nn(-c2ccccc2)c1Oc1ccc(F)cc1F	12.0	-27.9%	-17.5%	i	.
CN(C)C/C=C/C(=O)Nc1cccc(C(=O)Nc2ccc(Nc3nccc(-c4cccnc4)n3)cc2)c1	-28.6*	.	?	.	?
CC(NC(=O)COc1ccccc1)C(=O)N1CCN(c2ccc(F)cc2)CC1 (stereo unspecified)	.	.	.	i	.
Cc1cccc(OCCCCn2c(C3CC(=O)N(c4ccc(C)cc4C)C3)nc3ccccc32)c1 (stereo unspecified)	-39.2*	?	?	?	-18.5%
O=C(C1CCCN1C(=O)C1CC1)N1CCC(c2nc3ccncc3[nH]2)C1 (stereo unspecified)	-26.7*	5.2%[87.6 µM]	11.0%[87.6 µM]	.	-3.6%
CC(C)CC(NC(=O)C1=NNC(=O)CC1)c1nnc2n1CCNCC2 (stereo unspecified)	-39.7*	3.3%	-5.5%	i	-9.1%
O=C1c2ccccc2C(=O)c2c1ccc(O)c2O	-26.9*	-23.9%[25.6 µM]	-1.8%[23.9 µM]	.	3.66µM*
CCN1CCC2(CCC1=O)CN(Cc1nc(CCOC)no1)CCN2C (stereo unspecified)	-33.2*	-29.1%	-1.4%	i	-5.5%
CC1(C(=O)N2CCN(c3ccccn3)CC2)CCc2cnc(NCc3ccccc3)nc21 (stereo unspecified)	1.8	?	-17.5%[87.6 µM]	?	.
O=C(CCS(=O)(=O)c1ccccc1)N(Cc1cccnc1)c1nc2ccc(F)cc2s1	-26.1*	41.8%	-5.9%	?	-12.3%
Cc1ccc(CNC(=O)Cc2c(C)c3c(cc(C)c4c(C)coc43)oc2=O)cc1	-26.5*	-5.2%	2.3%	i	-19.8%
COc1cc([C@H]2Oc3cc([C@H]4Oc5cc(O)cc(O)c5C(=O)[C@@H]4O)ccc3O[C@@H]2CO)ccc1O	-78.7*	21.3%[25.6 µM]	-27.1%[23.9 µM]	.	7.31µM*
Cc1c(CN(C)CC2(O)CCCN(Cc3ccc(C(C)C)cc3)C2=O)cnn1C (stereo unspecified)	-37.4*	-5.8%	2.9%	i	-5.5%
NC(=O)c1cc(S(=O)(=O)NCc2cccc(Br)c2)cs1	-30.1*	-22.4%	-2.2%	i	-15.0%
Cn1cnc2cc(-c3cccc(C(F)(F)F)c3)cc(C(=O)NCc3cccnc3)c21	-6.9	13.2%[87.6 µM]	-23.9%[87.6 µM]	?	.
CN(C)CCCOCC1(C)COc2ccc(C(=O)Nc3ccccc3)cc2N1 (stereo unspecified)	-5.8	125.1%[87.6 µM]	-1.0%[87.6 µM]	?	.
Cc1cc(C(F)(F)F)nn1CC(=O)NCC1Cn2cccc2CN1Cc1ccccc1 (stereo unspecified)	9.6	4.3%	3.2%	?	.
N#C/C(=C\c1ccc(O)c(O)c1)C(=O)Nc1ccccc1	.	108.7%	3.6%	.	16.4µM*
Cc1noc(C)c1Cc1c(C(=O)NCCc2noc(C3CC3)n2)noc1C	15.7	2.9%	-0.9%[12.5 µM]	i	.
O=C(NC1CCC1)c1ccc2nccn2c1	-5.7	-16.6%[87.6 µM]	-1.0%[87.6 µM]	?	.
SMILES	IP6K1 inh	SNCA expr inhib	SNCA viab count	KDM5B inh	IP6K1 inh cnf
CC[C@H](C)[C@H](N)C(=O)N1CCC2(CCC(=O)N(Cc3ccccc3)C2)CC1	-39.3*	-7.2%	?	i	-6.2%
COc1ccc2c(c1)C(CN1CCN(c3ccc4oc(C(=O)O)cc4c3Cl)CC1)=CC(C)(C)CO2	-73.9*	.	.	.	-11.7%
Nc1ncccc1CN1CC(COc2ccccc2)C2(C1)CN(c1ccccc1)C2 (stereo unspecified)	-13.0	?	-17.4%[87.6 µM]	?	.
CCOCCNc1ncnc2c1CN(C1CCCNCC1)C(=O)CN2C (stereo unspecified)	-28.2*	12.9%	4.9%	?	-9.4%
CCC(O)C(=O)N1CCc2onc(-c3ccc(-c4ccccc4)cc3)c2C1 (stereo unspecified)	-46.6*	45.3%	?	i	?
Cc1ccc(C)c(N2CCN(c3ncnc4c3nc3n4CCCC3)CC2)c1	-29.9*	23.3%	-18.9%	i	-3.0%
C#CCN1CCC(C(=O)NCC(c2ccccc2)c2ccccc2)CC1	.	.	.	i	.
COc1ccc2c(CCNC(=O)c3ccccc3C)c[nH]c2c1	.	.	.	i	.
O=C(O)CCCNS(=O)(=O)c1ccc(Cl)c(C(F)(F)F)c1	.	.	.	i	.
CCCOc1ccc(C(=O)N2C[C@H](c3cccc(OC)c3)[C@@H](N)C2)cc1Cl	6.0	7.9%	-6.0%	i	.
Cc1ccc2[nH]c(=O)c(CNc3cccc(C)c3C)cc2c1	.	.	.	i	.
CC(C)c1ccc(CC(=O)N2CCCc3ncc(C(=O)Nc4ccccc4)cc32)cc1	9.4	?	?	?	.
COc1ccc(-c2nc(C)nc3c2CCN([S+](=O)([O-])c2c(C)noc2C)CC3)cc1	-4.4	-15.6%	2.1%	i	.
CCc1ccccc1NC(=O)C1c2ccccc2C(=O)N(CCOC)C12CCCC2 (stereo unspecified)	12.8	0.7%	-2.6%	i	.
COc1ccc(N2CC3CCC(C2)N3C(=O)NC(C)C)cc1	-0.9	15.1%	7.7%	i	.
CN1CCN(Cc2ccc(-c3cnc4[nH]cc(-c5ccc6[nH]ccc6c5)c4c3)cc2)CC1	-46.6*	.	-30.1%	.	9.2µM*
CN(C)C(=O)c1nc(-c2ccccc2)c2ccccn12	21.2	36.0%[87.6 µM]	4.6%[87.6 µM]	i	.
O=C(Nc1noc2ccccc12)c1ccc(F)cc1	-48.4*	-74.8%	17.9%	i	?
CCC1CN(C(=O)Nc2ccc(C)c(F)c2)c2ccccc2S1 (stereo unspecified)	-27.4*	-19.5%	9.6%	i	-8.9%
Cn1cc(-c2ccc3nnc(Sc4ccc5ncccc5c4)n3n2)cn1	.	20.0%	-4.7%	.	.
CCOC(=O)N1CCN(Cc2nc3cc(NC(=O)c4ccccc4[N+](=O)[O-])ccc3n2C(C)C)CC1	-13.9	-5.9%	-1.6%	i	.
O=c1c(S(=O)(=O)c2ccc(Cl)cc2)cn(Cc2ccc(F)cc2)c2ccc(F)cc12	-37.6*	23.5%	13.9%	i	?
CSCCC(NC(=O)c1ccccc1Cl)C(=O)Nc1cc(C)cc(C)c1 (stereo unspecified)	.	.	.	i	.
N=c1c2c(-c3ccccc3)cn(Cc3ccccc3)c2ncn1CCCO	.	.	.	.	-0.8%
